# According to PubChem BioAssay AID504452 (The Scripps Research Institute Molecular Screening Center, 2011):
# Active and inactive are the calls of the source. No stated cut-off is given here; in the data, active means activation above about 85%; inactive means the rest.
# Target: Peroxisome proliferator-activated receptor gamma (Homo sapiens) (UniProt P37231)
# Assay: PPARg partial agonist activation, primary screen, cell-based, luciferase reporter, luminescence (AID 504452);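 further: Cos-1 cells carrying PPARgamma and a response element luciferase reporter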
# Conditions: at 5 µM, stronger effect = higher value; activation (% of full agonist control): measured here: relative to full agonist control
# Chain of Peroxisome proliferator-activated receptor gamma (Homo sapiens) (P37231 whole entry, looked up): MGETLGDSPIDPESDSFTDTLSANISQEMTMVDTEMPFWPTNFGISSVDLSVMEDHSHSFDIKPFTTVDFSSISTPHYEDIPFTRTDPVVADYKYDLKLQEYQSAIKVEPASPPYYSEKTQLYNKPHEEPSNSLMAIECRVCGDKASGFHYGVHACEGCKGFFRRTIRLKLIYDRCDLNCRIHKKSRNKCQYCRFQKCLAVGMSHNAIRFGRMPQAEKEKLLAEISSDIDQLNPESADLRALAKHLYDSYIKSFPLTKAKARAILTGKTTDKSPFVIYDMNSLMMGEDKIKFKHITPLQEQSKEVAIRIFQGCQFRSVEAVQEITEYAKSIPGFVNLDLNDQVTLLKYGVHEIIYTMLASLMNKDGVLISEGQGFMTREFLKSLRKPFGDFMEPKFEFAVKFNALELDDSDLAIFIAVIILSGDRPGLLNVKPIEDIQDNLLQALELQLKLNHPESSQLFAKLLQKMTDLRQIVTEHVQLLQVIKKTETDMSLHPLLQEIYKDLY
Structure (SMILES),activation (% of full agonist control),activation (% of partial agonist control)
O=C(COc1cc(F)ccc1[N+](=O)[O-])N1N=C(c2cccs2)CC1c1ccco1 (configuration not stated),35.6%,78.9% (inactive)
COC(=O)C1=CN(Cc2ccccc2)C=C(C(=O)OC)C1c1ccc(OC)c(OC)c1,25.9%,57.3% (inactive)
COc1ccc(O)c(C(=O)c2cc(C#N)c(=O)n(CC3CCCO3)c2)c1 (configuration not stated),38.1%,84.3% (inactive)
Cc1ccc(/C(O)=C2/C(=O)C(=O)N(c3ccccn3)C2c2cccc([N+](=O)[O-])c2)cc1 (configuration not stated),34.1%,75.6% (inactive)
O=C(CSc1nnc(Cc2cc(=O)[nH]c(=O)[nH]2)n1-c1ccc(Cl)cc1)N1CCc2ccccc21,46.6%,103% (active)
Cc1nc2c(sc(=S)n2Cc2ccco2)c(=O)n1CC(=O)Nc1cc(F)ccc1F,32.4%,71.8% (inactive)
